The full list was thinned out, with hits kept by preference.
KDM4E inh: inhibitors of human JMJD2E histone demethylase. AID 2147. hit rate 1.6% among 230,000. B2RXH2. Potency, µM (highest dose often 57.1 µM), actives largely listed as inhibitors. JMJD2E catalytic domain, FDH-coupled NADH fluorescence (FDH is formaldehyde dehydrogenase); note: nearly all actives have a fitted effect of over 50% in size
Target sequence (B2RXH2 1-337 limits assumed): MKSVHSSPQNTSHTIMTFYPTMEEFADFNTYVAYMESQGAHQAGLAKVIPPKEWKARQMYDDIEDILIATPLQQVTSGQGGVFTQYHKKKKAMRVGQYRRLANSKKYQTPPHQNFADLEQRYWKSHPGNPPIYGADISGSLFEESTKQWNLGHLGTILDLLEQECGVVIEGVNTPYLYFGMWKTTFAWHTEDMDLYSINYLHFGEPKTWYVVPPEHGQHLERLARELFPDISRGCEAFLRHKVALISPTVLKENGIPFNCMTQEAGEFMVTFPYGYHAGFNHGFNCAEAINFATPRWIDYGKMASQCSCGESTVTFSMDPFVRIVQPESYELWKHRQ
PKM2 activator: increases activity of human pyruvate kinase M2; P14618; hit rate 0.34% among 260,000; purified PKM2, Kinase-Glo ATP luminescence, activation; response scale: 0% is enzyme alone, no compound; Potency, µM (titrated, usually from 57.5 µM), actives largely listed as activators; note: nearly all actives have a fitted effect of over 55% in size
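Kinase-Glo luminescence reports ATP generated from ADP (0.1 mM) and PEP (0.5 mM) by purified hPK-M2 after 1 h at room temperature, pH 7.2 imidazole buffer; intermediate enzyme activity allows detecting inhibitors and activators.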
APEX1 inh: APE1 (human) endonuclease inhibition. P27695. recombinant APE1, TAMRA/BHQ-2 abasic DNA cleavage fluorescence. Potency, µM (doses to about 65.8 µM), usual class: inhibitors. hit rate 0.35% among 350,000. AID 2517; note: nearly all actives have a fitted effect of over 55% in size
Target sequence (P27695 whole entry, looked up): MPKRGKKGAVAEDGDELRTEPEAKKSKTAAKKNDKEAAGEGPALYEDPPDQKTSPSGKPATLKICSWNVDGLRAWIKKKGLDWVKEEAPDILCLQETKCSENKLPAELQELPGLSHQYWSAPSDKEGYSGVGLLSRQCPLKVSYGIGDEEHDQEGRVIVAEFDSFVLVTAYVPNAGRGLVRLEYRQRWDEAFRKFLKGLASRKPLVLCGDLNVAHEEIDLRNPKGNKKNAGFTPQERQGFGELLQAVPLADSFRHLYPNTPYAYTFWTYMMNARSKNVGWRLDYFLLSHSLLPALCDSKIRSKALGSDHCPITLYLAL
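Kinetic fluorescence read (525 ex/598 em nm, three reads 60 s apart) of AP-site incision; signal = third minus first read. Enzyme 0.75 nM, dual-labelled THF duplex 50 nM, compound preincubation 15 min RT.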
BLM inh: Bloom syndrome helicase (human) inhibition. Potency, µM (doses to about 56.1 µM), usual class: inhibitors. hit rate 0.2% among 350,000. recombinant BLM DNA unwinding, fluorescence dequenching. P54132; note: nearly all actives have a fitted effect of over 35% in size
RECQ1 inh: RECQ1 (human) helicase inhibition; P46063; RECQ1 DNA unwinding, red fluorescence kinetic read; Potency, µM (top dose mostly 57.3 µM), usual class: inhibitors; hit rate 0.54% among 240,000; AID 2549; note: nearly all actives have a fitted effect of over 30% in size
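50 nM RECQ1T1 preincubated 15 min with compound in Tris pH 8.0 buffer with MgCl2, DTT, Tween-20 and 2.5 ug/ml poly(dI-dC); started with 200 nM TAMRA/BHQ-2 forked duplex and 2 mM ATP. Unwinding read as fluorescence (525/598 nm), two reads 2 h apart.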
Hits are given with their value; n = inactive; u = inconclusive; x = no result given; ! = a repeat was not active; [ ] = dose if it differs, or a comment. Unless noted, calls come from the whole dose curve; as a rule, active = well fitted curve in the direction sought with a large enough effect; inconclusive = small, poorly fitted or top-dose-only effect, or another doubt; inactive = no such curve, though single readings can be large; an effect the other way counts as inactive or inconclusive.

SMILES | KDM4E inh | PKM2 activator | APEX1 inh | BLM inh | RECQ1 inh
CSc1ccc(/C=N/NC(=O)c2ccc(C)c(C)c2)cc1 | n | n | n | 28.2µM | n
CC1Cc2cc(S(=O)(=O)CCC(=O)Nc3ccccc3F)ccc2N1C(=O)C1CC1 (stereo not drawn) | x | x | x | n | x
CCCCOP(=O)(c1ccc(N(C)C)cc1)C(O)c1ccc(N(C)C)cc1 (stereo not drawn) | x | x | n | n | x
[O-][n+]1c2ccccc2[n+]([O-])c2cc(O)ccc21 | x | x | 18.9µM | n | x
Nc1nc2ccccc2nc1N | 3.2µM | n | n | n | n
COC(=O)CCC(=O)CN | 28.2µM | n | n | n | n
CC(=O)OCC1OC(C#Cc2ccc(Cl)cc2)C=CC1OC(C)=O (stereo not drawn) | x | x | n[12.4 µM] | n[12.4 µM] | n[11.5 µM]
Cc1ccc(-c2c3c([nH]c(=S)c2C#N)CCCC3)o1 | 28.2µM | n | u | u | u
NCCCC[C@H](NC(=O)[C@@H](Cc1ccccc1)NC(=O)[C@H](Cc1c[nH]c2ccccc12)NC(=O)[C@@H](CCCCN)NC(=O)[C@@H](Cc1c[nH]c2ccccc12)NC(=O)[C@@H](N)Cc1cnc[nH]1)C(N)=O | x | x | n | n | n
N[C@@H](COC(c1cccc(F)c1)c1ccccc1OCc1ccccc1)C(=O)O (stereo partly drawn) | x | x | n | n | n
O=C1S/C(=C\c2ccc(N3CCOCC3)o2)C(=O)N1Cc1ccc(F)cc1 | n | 2µM | n | n | n
COc1cc2oc(-c3ccccc3)cc(=O)c2cc1OC | u | x | n | n | n
Cc1cc(O)c2c(c1O)C(=O)[C@]13C(=C2O)C(=O)[C@@H]2[C@@H](O)[C@H]1[C@@H]1[C@H](O)[C@H]3C(=O)C3=C(O)c4c(O)cc(C)c(O)c4C(=O)[C@]312 | x | x | 9.5µM | x | x
CC1=NN(c2ccccc2)C(=O)C1N=Nc1ccc(N)cc1 (stereo not drawn) | 14.1µM | n | n | n | n
N#Cc1c(-c2ccncc2)c2c([nH]c1=S)CCCC2 | n | n | n | n | n
C=CC1=C2C=C(C3CC3)N(Cc3ccc4c(c3)OCO4)C=C2C(=O)C(C)(OC(=O)c2ccco2)C1=O (stereo not drawn) | n[11.4 µM] | n[11.5 µM] | n[12.4 µM] | n[12.4 µM] | n[11.5 µM]
O=C(CCCSc1ccccc1)Nc1nc(-c2ccco2)c(-c2ccco2)s1 | u | 18µM | n | n | n
COc1ccc(C2Nc3ccccc3-c3cc(C)nn32)c(OC)c1 (stereo not drawn) | x | x | x | n | x
S=C(N/N=C/c1ccco1)NC1CC2CCC1C2 (stereo not drawn) | x | x | u | n | x
C/C(CCC(=O)OC[C@@H]1O[C@H](C#Cc2ccccc2)C=C[C@@H]1Oc1ccc(C)cc1)=N/OC[C@@H](C)[C@H](OCc1ccccc1)C(C)C | x | x | n[12.4 µM] | n[12.4 µM] | n[11.5 µM]
Cc1ccccc1N=Cc1cccc(O)c1O | 11.2µM | n | u | n | u
CC(N)(Cc1ccc(O)c(O)c1)C(=O)O (stereo not drawn) | 3.5µM | x | 1.1µM | u | 3.2µM
COc1ccc(/C=C/N(CCc2ccc(OC)c(OC)c2)C(=O)C(F)(F)F)cc1 | x | x | u | n[12.4 µM] | n[11.5 µM]
Nc1ccccc1C#CCCCCO | 20µM! | n | n | n | n
COc1cc([N+](=O)[O-])cc(/C=N/NC(=O)C(C)Nc2cccc(C)c2)c1O (stereo not drawn) | 3.2µM | n | n | n | n
SMILES | KDM4E inh | PKM2 activator | APEX1 inh | BLM inh | RECQ1 inh
COc1ccccc1CN(Cc1cc2cc3c(cc2[nH]c1=O)OCCO3)Cc1nnnn1Cc1ccco1 | u | 20µM | n | n | n
O=C(CNCC1CCCCC1)Nc1ccc(N2CCCCC2)cc1 | 28µM | x | n | n | n
Oc1cccc(/C=N/N=C/c2cccc(O)c2O)c1O | x | n | n | n | x
COc1ccc(-c2[nH]c(-c3cccc(OC)c3)nc2SCC(=O)Nc2ccc3c(c2)OCO3)cc1 | x | x | x | n | x
O=S(=O)(c1ccc(OCC(O)CNCc2ccco2)c(Cl)c1)N1CCOCC1 (stereo not drawn) | n | 3.98µM | n | n | n
C[C@@H]1CC[C@H]2C(=O)O[C@H](CN=[N+]=[N-])CN2[C@@H]1c1ccc(Br)cc1 | x | x | n[12.4 µM] | n[12.4 µM] | n[11.5 µM]
C#C[C@]1(O)CC[C@H]2C3CCC4=Cc5oncc5CC4(C)C3CCC21C (stereo partly drawn) | n | x | n | x | n
O=c1[nH][nH]c(=S)n1-c1ccccc1C(F)(F)F | 6.3µM | n | n | n | n
O=C1/C(=C\c2ccc(O)c(O)c2)N=C2CCCCCN12 | 12.6µM | n | n | n | n
CSC1=NS(=O)(=O)c2c(C)nn(C)c2S1 | 3.5µM | n | n | n | n
CC(/C=C/c1ccco1)=N\NC(=O)c1cc(C)[nH]n1 | u | n | n | n | 32µM
CN1C(=O)C(=C2CCCCCC2)SC1=S | n | n | n | n | n
Cc1nc(-c2ccccc2)c(-c2ccncc2)o1 | x | x | n | n | n
O=c1[nH]c2cc3c(cc2cc1CN(Cc1ccccc1)Cc1nnnn1Cc1ccco1)OCCO3 | u | u | n | n | u
CC(C)[C@H](NC(=O)[C@@H](Cc1c[nH]c2ccccc12)NC(=O)[C@H](Cc1ccc(O)cc1)NC(=O)[C@@H](N)CC(=O)O)C(=O)N[C@H](Cc1c[nH]c2ccccc12)C(=O)N[C@H](Cc1c[nH]c2ccccc12)C(=O)N[C@@H](CCCCN)C(N)=O | x | x | n | n | 20µM
O=C(Cc1cccs1)N[C@@H]1C(=O)N2C(C(=O)[O-])=C(C[n+]3ccccc3)CS[C@H]12 | x | x | 28.2µM | x | x
O=C(C[n+]1ccc(C(=O)N/N=C/c2ccc(O)cc2)cc1)c1ccccc1 | u | n | n | u | n
Cc1c(Cl)cccc1NC(=O)Nc1ccc2snnc2c1 | x | x | x | n | x
CNC(=S)NCCCCc1cnc[nH]1 | x | x | n | n | n

Screening results deposited in PubChem BioAssay by National Center for Advancing Translational Sciences (NCATS).
